Compounds without any hit were thinned out: in the full panel of roughly 83,000, 20% have a hit.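 Results are percent growth after 48 hours of single-concentration exposure. 100 means growth as in untreated cells, lower positive values show inhibition; negative values down to -100 show cell death.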 A number with no mark means an inactive call. The calls were made as follows: active = growth percent below 10; inactive = the rest.

The source of these data is PubChem BioAssay (NCI).

The subject of this test is MDA-MB-468 breast. The test can be described thus: NCI-60 one-dose screen, 48 h (100 = growth as untreated, 0 = no growth, -100 = all killed). Conditions: 10 µM unless noted.
Take `O=c1cc(-c2ccccc2)[nH]n1-c1nc2ccccc2[nH]1`: the growth is 66.2%. The result for `NC(=O)[C@@H]1Cc2ccccc2CN1C(=O)c1ccc2c(c1)Cc1ccccc1-2` reads 71.4%. As for `C#C[C@]1(O)CC[C@H]2[C@@H]3CC=C4c5sc(N6CCN(C)CC6)nc5CC[C@]4(C)[C@H]3CC[C@@]21C`, the figure is 47.6%.
